Bioassay records (PubChem)
Hits are enriched below; roughly 14% of the tested compounds scored in any of these assays.
NS1 function inh: influenza NS1 inhibition | Potency, µM (doses to about 46.1 µM) | actives 0.4% (n = 270,000) | AID 2326; calls by dose curve; note: actives are rising curves; nearly all actives have a fitted effect of over 50% in size
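A cell-based growth assay was used: compounds that relieve NS1-induced slow growth of budding yeast raise OD600. Assay medium was yeast nitrogen base with ammonium sulphate and -URA supplement, pH 6.0, with 2% galactose.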
Cycloheximide cs: counter-screen hit for Shiga toxin inhibitors, cycloheximide; actives 12% (n = 300,000); max response, %; cell reporter, cycloheximide protein synthesis inhibition counterscreen; in the data active = max response mostly above about 13%, no sharp cut-off; inactive = mostly below about 14%; note: read at 38.3 µM for the half of the compounds with a filed dose
Shiga toxin inh: Shiga toxin inhibition | Vero cells, Shiga toxin protein synthesis inhibition reporter | inhibition, % at 38.7 µM | actives 9.2% (n = 290,000) | AID 2315; in the data active = inhibition mostly above about 28%, no sharp cut-off; inactive = mostly below about 43%
Giardia FBPA inh: blocks Giardia fructose-bisphosphate aldolase activity; A8B2U2; purified Giardia FBPA; Potency, µM (series often up to 59.6 µM), actives largely listed as inhibitors; actives 0.71% (n = 290,000); AID 2451; note: nearly all actives have a fitted effect of over 55% in size
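40 nM FBPA preincubated 10 min at RT with compound (up to 57.5 uM final), then substrate plus GAPDH/TPI/NAD/arsenate coupling and diaphorase/resazurin added. Fluorescence read after 20 min at RT, 525/598 nm.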
LmPK inh: blocks Leishmania mexicana pyruvate kinase activity; Q27686; purified LmPK, Kinase-Glo ATP luminescence, 1 h; Potency, µM (titrated, usually from 57.5 µM), most hits filed as inhibitors; actives 0.37% (n = 290,000); AID 1721
Target sequence (Q27686 whole entry, looked up): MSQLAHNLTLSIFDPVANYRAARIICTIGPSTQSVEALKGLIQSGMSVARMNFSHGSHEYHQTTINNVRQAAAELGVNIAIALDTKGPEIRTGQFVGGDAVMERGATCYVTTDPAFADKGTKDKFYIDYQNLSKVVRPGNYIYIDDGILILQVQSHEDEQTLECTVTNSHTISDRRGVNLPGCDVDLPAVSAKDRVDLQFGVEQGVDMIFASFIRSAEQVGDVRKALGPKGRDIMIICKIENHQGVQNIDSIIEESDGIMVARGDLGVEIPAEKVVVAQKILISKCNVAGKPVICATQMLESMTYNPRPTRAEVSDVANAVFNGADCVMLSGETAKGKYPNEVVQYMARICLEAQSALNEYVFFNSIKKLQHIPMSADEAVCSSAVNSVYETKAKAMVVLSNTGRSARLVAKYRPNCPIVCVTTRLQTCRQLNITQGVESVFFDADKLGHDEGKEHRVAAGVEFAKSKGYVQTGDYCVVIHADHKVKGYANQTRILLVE
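qHTS format; LmPK 0.1 nM; substrates PEP 0.5 mM and ADP 0.1 mM. One-hour room-temperature incubation, then coupled luciferase luminescence; 0.5 nM enzyme wells mark activation.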
Hits are given with their value; – = inactive; ? = inconclusive; · = no result shown; + = active, no number; [ ] = remark or other dose. Unless noted, calls come from the whole dose curve; as a rule, active = well fitted curve in the direction sought with a large enough effect; inconclusive = small, poorly fitted or top-dose-only effect, or another doubt; inactive = no such curve, though single readings can be large; an effect the other way counts as inactive or inconclusive.

SMILES	NS1 function inh	Cycloheximide cs	Shiga toxin inh	Giardia FBPA inh	LmPK inh
Cc1ccc(NC(=O)CCc2ccc(C)o2)c(Br)c1	–	29	31	–	–
COc1ccc(-c2nnc3c4ccccc4c(C)nn23)cc1	–	28	–	–	–
c1cc(CNc2ccc3c(c2)OCO3)ccn1	–	–	–	?	–
CCC(C)N1CCN(S(=O)(=O)Cc2ccccc2)CC1 (stereo unspecified)	–	–	–	–	–
O=C(CSc1ccccc1)N1CCc2ccccc21	–	31.3	93.1	–	–
CCC(=O)Nc1nc(C)c(-c2csc(Nc3cccc(O)c3)n2)s1	–	36	50	–	–
CCOC(=O)c1cccc(NC(=O)CSc2nnc(-c3ccoc3C)n2CCOC)c1	–	9.2	–	–	–
Cc1ccccc1-c1nnc(-c2ccccc2)o1	–	34.7	94.5	–	?
CCCCCOC(=O)c1[nH]c2c(c1C)C(=O)C(C(=O)OC)C(C)C2 (stereo unspecified)	–	26	–	–	–
O=C(Nc1ccc(N2CCOCC2)cc1)c1cc2ccccc2o1	–	54	76	?	–
COc1cc(-c2nnc(-c3cccs3)o2)cc(OC)c1OC	–	–	–	–	–
COc1ccc(/C(C)=N/NC(=O)C2C3CCCCC32)c(OC)c1 (stereo unspecified)	–	–	41	–	–
Cn1nnnc1N=N/C(=N/Nc1ccccc1)c1ccccc1	–	17	–	–	–
CCCCN1CCc2c([nH]c3ccc(C)cc23)C1=O	–	70	132	–	–
CC(=O)Oc1ccc2cc(-c3nc4ccccc4n3C)c(=O)oc2c1	–	–	75	–	–
c1ccc(-c2noc(-c3ccc4c(c3)OCO4)n2)nc1	?	–	–	–	3.2µM
O=S(=O)(NCCc1ccccc1)c1ccccc1Br	·	–	–	–	·
CCOc1ccc(C(=O)NCC(=O)OCC(=O)N2CCCC2)cc1	·	–	–	–	–
COc1ccc(C(=O)NCCC2=CCCCC2)cc1	–	30.9	–	–	–
COc1ccc(Nc2nc(C)c(-c3ccccc3)s2)cc1	–	59	82	–	–
COc1ccc(Oc2nnc(C)c3ccccc23)cc1	–	46	–	–	–
COc1cc2oc(=O)cc(-c3cccc(-c4ccc(C(C)=O)cc4)c3)c2c(OC)c1OC	·	39.3	+	–	·
O=C(CSc1ccccc1C(=O)O)NC12CC3CC(CC(C3)C1)C2	–	–	–	–	–
COc1cccc(Nc2ncc3nc(CCc4ccccc4)c(=O)n(CCC#N)c3n2)c1	·	·	·	–	·
O=C(/C=C/c1ccccc1)Nc1ccc(N2CCCCC2)cc1	–	26	–	–	–
SMILES	NS1 function inh	Cycloheximide cs	Shiga toxin inh	Giardia FBPA inh	LmPK inh
Cc1ncc([N+](=O)[O-])n1CCOC(N)=O	–	–	–	–	–
Cc1ccc(C2=NNC(=Nc3ccc(F)cc3)SC2)cc1	·	26	84	–	–
Cc1cccc(NC(=O)CSc2nnc(NC(=O)c3ccco3)s2)c1	·	–	43	–	–
Cc1ccc(C(=O)COC(=O)Cc2ccccc2)cc1	–	46	77	–	–
Cc1cc(C)nc(N2CCC(C(=O)NNC(=O)Cc3ccccc3)CC2)n1	–	–	–	–	–
Nn1c(-c2ccccc2)nc2cc(Cl)ccc2c1=O	–	–	–	–	–
CC1(C)CC(/C=C/c2ccccc2)=Nc2ccccc2N1	–	52.3	83.3	–	–
CN1CCOc2cc(S(=O)(=O)NCc3ccc(S(N)(=O)=O)cc3)ccc21	–	–	–	·	–
C/C(CC(=O)Nc1ccccn1)=N\NC(=O)C(=O)Nc1cccc(C)c1	–	–	–	–	–
CCn1cc([N+](=O)[O-])c(C(=O)Nc2ccc3c(c2)OCCO3)n1	?	38.3	46.6	–	–
O=C(CSc1nnc(-c2cccnc2)n1-c1ccccc1)NCc1ccc2c(c1)OCO2	–	–	–	–	–
O=C(N/N=C/c1coc2ccccc2c1=O)c1cc(Br)ccc1O	–	–	–	?	–
COc1ccc(-c2csc(C3=C(O)CN(Cc4ccc(Cl)cc4)C3=N)n2)cc1OC	–	–	–	–	–
CN(C)/C=C/C(=O)/C=C/c1ccc(Cl)cc1Cl	·	34.1	102.2	–	–
Cn1nnc2c[n+](CC(=O)c3ccc4ccccc4c3)cc(Br)c21	–	15	–	–	–
O=[N+]([O-])c1ccc(Sc2cccc3cccnc23)c([N+](=O)[O-])c1	–	19.1	–	?	–
CN1N=C2c3ccccc3CCCC2C1c1ccc(F)cc1 (stereo unspecified)	–	39	76	–	–
CCN(CC)c1ccc(/C=C(/C#N)C(=O)NCc2ccccc2)o1	–	50	102	–	–
CN(C)c1ccc(N/C=C/C(=O)c2ccc(F)cc2)cc1	–	64.5	63.1	–	14.1µM
O=C(NCC1CCCO1)c1ccccc1 (stereo unspecified)	–	–	–	–	–
COc1ccc(Br)cc1C1CC(=O)N2CN(C)CSC2=C1C#N (stereo unspecified)	–	–	–	?	–
C#CCOc1ccccc1/C=N/NC(=O)c1ccccc1OCc1ccccc1	–	–	–	·	–
CN(C)c1ccc(/C(=N\O)c2ccccc2)cc1	–	35	83	–	–
COc1ccccc1-c1coc2cc(OC(=O)N3CCOCC3)ccc2c1=O	–	48	101	–	–
Cc1ccc(S(=O)(=O)CCC#N)cc1	–	–	–	–	–
SMILES	NS1 function inh	Cycloheximide cs	Shiga toxin inh	Giardia FBPA inh	LmPK inh
COC(=O)N/N=C(\C)c1cccc(C(F)(F)F)c1	·	28.9	–	–	–
CCC(C)c1ccc(NC(=O)c2[nH]c(C)c(C(C)=O)c2C)cc1 (stereo unspecified)	–	23	71	–	–
CN1CCc2c(sc(NC(=O)Cc3ccccc3)c2C(N)=O)C1	–	–	–	?	–
CCOc1cc2sc(N3CCC(C(=O)NCCCN4CCCC4=O)CC3)nc2cc1Br	–	–	–	–	–
COc1ccc(-c2ccc(-c3noc(-c4ccco4)n3)c(OC)n2)cc1	–	23.1	50.9	–	–
COc1ccc([C@H]2[C@H](C(=O)C(C)(C)C)N3N=Cc4ccccc4C3[C@]23N=C(c2ccccc2)OC3=O)cc1OC (stereo partly specified)	–	–	–	–	–
CCNC(=O)[C@H]1O[C@H](n2cnc3c(N)nc(NCCc4ccc(CCC(=O)O)cc4)nc32)[C@@H](O)[C@@H]1O	·	·	·	–	·
CN(Cc1ccco1)c1ncnc2ccc(-c3cccc(NS(C)(=O)=O)c3)cc12	·	·	·	–	·
O=C(COC(=O)c1ccc[nH]c1=O)c1ccc(Cl)s1	–	–	–	–	–
